Measured values: PubChem BioAssay (NCATS)
Several values for one entry are separate records, joined by “and”; a condition that tells them apart may be missing. Equal entries are not always repeated. Values without a mark were called inactive. Results filed as inconclusive are left out. Activity calls are given as the source filed them. Unless noted, calls follow the shape of the dose curve; as a rule, active = well fitted cell-killing curve with a large enough effect; inconclusive = small, poorly fitted or top-dose-only effect; inactive = flat fitted curve, though single readings scatter.

Assays:
[1] = Cell Viability - BJ (AID 421; calls by dose curve;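 also: potency is read from the fitted curve at half-maximal effect; cells exposed to compound for 40 hours at 37 °C before readout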); settings: BJ fibroblast viability, qHTS
Outline: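 Cytotoxicity as drop in intracellular ATP (CellTiter-Glo, 20 min RT) after 40 hr compound exposure of BJ fibroblasts at 37 °C. Titrations scaled between DMSO and 100 uM tamoxifen, Hill-fitted for AC50.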

[2] = Cell Viability - Jurkat (AID 426;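 active = dose-dependent loss of cell ATP signal giving a full or clear fitted curve, ranked by lower potency value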;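 also: potency is read from the fitted curve at half-maximal effect; cells exposed to compound for 40 hours at 37 °C before ATP read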); settings: qHTS
Outline: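 Cytotoxicity taken as drop in cellular ATP (CellTiter-Glo luminescence, 20 min room temperature) after 40 hr, 37C treatment of 5000 Jurkat Clone E6-1 cells per well; concentration-response fitted with Hill equation for AC50.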

[3] = Cell Viability - Hek293 (AID 427;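 active = compounds whose dose-response curve shows a full or clear partial loss of cell viability, called from curve shape rather than a numeric limit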;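 also: potency is read from the fitted curve at half-maximal effect; cells exposed to compound for 40 hours at 37 °C before reading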); settings: qHTS
Outline: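 Luminescent ATP content (CellTiter-Glo, 20 min at room temperature) was measured after a 40 hr, 37 °C compound exposure of HEK293 cells. AC50 values came from Hill-equation fits of qHTS concentration-response data normalized to DMSO and 100 uM tamoxifen.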

[4] = Cell Viability - HepG2 (AID 433; calls by dose curve;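 also: potency is read from the fitted curve at half-maximal effect; potency for ATP loss meaning cytotoxicity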); settings: qHTS
Outline: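 Read-out is luciferase-based quantitation of cellular ATP as a measure of viable HepG2 cells after 40 h treatment at 37 °C. Signal decrease is scaled between DMSO-only and 100 uM tamoxifen controls, with AC50 fitted by the Hill equation.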

[5] = Cell Viability - MRC5 (AID 434; calls by dose curve;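 also: potency is read from the fitted curve at half-maximal effect; cells exposed to compound for 40 hours at 37 °C; potency reflects cytotoxicity seen as loss of intracellular ATP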); settings: MRC5 lung fibroblast viability, qHTS
Outline: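 AC50 values come from Hill-equation fits of intracellular ATP loss, measured by CellTiter-Glo luminescence. Normal lung fibroblasts (MRC5) had 40 hr compound treatment at 37 C, normalized between DMSO and 100 uM tamoxifen.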

[6] = Cell Viability - SK-N-SH (AID 435; calls by dose curve; also: potency is read from the fitted curve at half-maximal effect); settings: SK-N-SH neuroblastoma cell viability qHTS
Outline: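 Luminescent ATP signal served as the viability read-out after 40 hours of compound treatment of human neuroblastoma SK-N-SH cells. Concentration-response data, scaled between DMSO and 100 uM tamoxifen, gave AC50 values by standard Hill modeling.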

[7] = biological target: Mitogen-activated protein kinase 10 (Mus musculus) (UniProt Q61831); experiment: JNK3 AlphaScreen Assay (AID 530; active = well fitted curve in either direction with a large enough effect, not every such curve was filed as active;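 also: kinase came from lysate of stimulated human HepG2 cells; signal reports phosphorylation of biotinylated GST-cJun 1-79 at Ser73 with 10 µM ATP; % is scaled to controls: 0 for no effect and ±100 for the full control effect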); settings: JNK3 lysate, c-Jun phosphorylation; series mostly up to 57.1 µM
Outline: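 qHTS titrations with 15 min compound pre-incubation before adding ATP (10 uM final). Read-out: AlphaScreen of Ser73-phosphorylated biotin-GST-cJun using HepG2 lysate JNK3 activated by IL-1β and TNFα.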

[8] = Cell Viability - N2a (AID 540); settings: N2a mouse neuroblastoma cell viability; activity change, negative = cytotoxicity: at 92.2 µM (top of the series); also: nearly all actives have a fitted effect of over 45% in size; also: potency is read from the fitted curve at half-maximal effect;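 as to activity change, negative = cytotoxicity: plate controls were DMSO alone for no effect and tamoxifen control for full effect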
Outline: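 CellTiter-Glo ATP luminescence, read 20 min after reagent at room temperature, reported viability following 40 h compound treatment at 37 °C. N2a mouse neuroblastoma cells seeded 1500/well; Hill equation gave AC50.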

[9] = Cell Viability - NIH 3T3 (AID 541); settings: NIH 3T3 cell viability, qHTS; activity change, negative = cytotoxicity: at 92.2 µM (top of the series); also: nearly all actives have a fitted effect of over 25% in size; also: potency is read from the fitted curve at half-maximal effect;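 as to activity change, negative = cytotoxicity: plate controls were DMSO alone for no effect and tamoxifen positive control for full effect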
Outline: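 Intracellular ATP (CellTiter-Glo luminescence, 20 min at room temperature) measured after 40 hr compound exposure at 37 °C of 1000 NIH 3T3 mouse fibroblasts/well in complete medium; AC50 derived by Hill-equation modelling of qHTS concentration-response curves.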

[10] = Cell Viability - H-4-II-E (AID 543); settings: H-4-II-E rat hepatoma viability; series mostly up to 92.2 µM; also: nearly all actives have a fitted effect of over 35% in size; also: potency is read from the fitted curve at half-maximal effect
Outline: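 CellTiter-Glo luminescence (intracellular ATP) measured after 40 h compound exposure at 37 °C in H-4-II-E rat hepatoma cells seeded at 1500/well. Values are AC50s fitted with the standard Hill equation.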

[11] = Cell Viability - SH-SY5Y (AID 544); settings: SH-SY5Y neuroblastoma cell viability; series mostly up to 92.2 µM; also: nearly all actives have a fitted effect of over 55% in size; also: potency is read from the fitted curve at half-maximal effect
Outline: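 Cytotoxicity measured via ATP-dependent luciferase luminescence (CellTiter-Glo) following 40 h, 37 °C exposure of 1500 SH-SY5Y cells per well. Concentration-response data were fitted with the standard Hill equation to give AC50.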

[12] = Cell Viability - Renal Proximal Tubule (AID 545); settings: renal proximal tubule cells viability; activity change, negative = cytotoxicity: at 91.7 µM (top of the series); also: nearly all actives have a fitted effect of over 40% in size; also: potency is read from the fitted curve at half-maximal effect;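 as to activity change, negative = cytotoxicity: 0% = DMSO only and -100% = 100 µM tamoxifen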
Outline: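 Luminescent ATP signal (CellTiter-Glo) served as the viability read-out after 40 hr compound exposure of freshly isolated rat proximal tubule cells at 37 °C. Concentration-dependent ATP loss was fitted with the Hill equation to give AC50.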

[13] = Cell Viability - Mesenchymal (AID 546); settings: mesenchymal cells viability, qHTS; series mostly up to 91.7 µM;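 also: cells exposed to compound for 40 hours before reading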; also: potency is read from the fitted curve at half-maximal effect;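 as to activity change, negative = cytotoxicity: 0% = DMSO only and -100% = 100 µM tamoxifen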
Outline: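 CellTiter-Glo luminescence (intracellular ATP, 20 min room temperature) after 40 hr compound exposure at 37 °C of 1000 glomerulus-derived human kidney mesenchymal cells/well; AC50 values obtained by fitting qHTS concentration-response data to the Hill equation.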

[14] = biological target: Cytochrome P450 1A2 (Homo sapiens) (UniProt P05177); experiment: p450-cyp1a2 (AID 410; calls by dose curve; also: potency is read from the fitted curve at half-maximal effect); settings: recombinant CYP1A2, luciferin-ME demethylation, luminescence; series mostly up to 57 µM
Outline: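 Luminescent demethylation readout: Luciferin-ME (100uM, equal to Km) turned over by 20nM CYP1A2 for 60 min at room temperature after NADPH regeneration addition, following 10 min compound preincubation. Normalization used 57 uM furafylline as full inhibition.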

[15] = NFAT Signaling Pathway (AID 444; active = well fitted curve in either direction with a large enough effect, not every such curve was filed as active;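 also: carbachol stimulus at about its EC50 of 1 µM final; % is scaled to controls: 0 for no effect and ±100 for the full control effect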); settings: Jurkat NFAT-bla M1, carbachol, beta-lactamase ratio, 5 h; at 38 µM (top of the series) unless noted
Outline: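 Read-out: CCF4 FRET ratio (460 nm/530 nm) after 1 h RT dye loading, used for %activity and AC50 from titration series. Cells: Jurkat NFAT-β-lactamase/M1 line, treated with compound plus 1 uM carbachol for 5 h, 37 °C.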

[16] = biological target: Glucocorticoid receptor (Homo sapiens) (UniProt P04150); experiment: GR-GFP Redistribution (AID 450;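 active = compounds whose dose series gives a full or clear partial fitted curve of increased nuclear translocation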; also: potency is read from the fitted curve at half-maximal effect); settings: U2OS GR-GFP nuclear translocation, laser cytometry, 2 h
[17] = biological target: Glucocorticoid receptor (Homo sapiens) (UniProt P04150); experiment: GR-EFC Redistribution (AID 451; calls by dose curve; also: potency is read from the fitted curve at half-maximal effect); settings: CHO-K1 GR-EFC translocation, beta-gal luminescence, 2 h
Outline: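 Translocation of GR-ED fusion to nuclear EA restores b-gal, read by luminescence after 1 h room-temperature detection. Engineered CHO-K1 biosensor cells, 1,000/well, exposed 2 h at 37 C to titrations up to 46 uM final.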

[18] = Stat Signaling Pathway (AID 446; active = well fitted curve in either direction with a large enough effect, not every such curve was filed as active;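 also: ME-180 cervical cancer cells given 40 pM IL-6 alongside compound; SIE-controlled beta-lactamase reporter measured as 460/530 nm FRET emission ratio; % is scaled to controls: 0 for no effect and ±100 for the full control effect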); settings: ME-180 (cervical carcinoma) SIE beta-lactamase reporter, IL-6 stimulated, 5 h; at 38 µM (top of the series) unless noted
Outline: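 FRET read-out (405 nm excitation, 460/530 nm emission) of a beta-lactamase reporter under a STAT-inducible element in ME-180 cervical carcinoma cells. Cells with compound receive 40 pM IL-6 for 5 h. Values are normalised to AC90 stimulation and AC90 JAK-inhibitor controls.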

Sequence of Glucocorticoid receptor (Homo sapiens) (P04150 whole entry, looked up, the tested form may be a part): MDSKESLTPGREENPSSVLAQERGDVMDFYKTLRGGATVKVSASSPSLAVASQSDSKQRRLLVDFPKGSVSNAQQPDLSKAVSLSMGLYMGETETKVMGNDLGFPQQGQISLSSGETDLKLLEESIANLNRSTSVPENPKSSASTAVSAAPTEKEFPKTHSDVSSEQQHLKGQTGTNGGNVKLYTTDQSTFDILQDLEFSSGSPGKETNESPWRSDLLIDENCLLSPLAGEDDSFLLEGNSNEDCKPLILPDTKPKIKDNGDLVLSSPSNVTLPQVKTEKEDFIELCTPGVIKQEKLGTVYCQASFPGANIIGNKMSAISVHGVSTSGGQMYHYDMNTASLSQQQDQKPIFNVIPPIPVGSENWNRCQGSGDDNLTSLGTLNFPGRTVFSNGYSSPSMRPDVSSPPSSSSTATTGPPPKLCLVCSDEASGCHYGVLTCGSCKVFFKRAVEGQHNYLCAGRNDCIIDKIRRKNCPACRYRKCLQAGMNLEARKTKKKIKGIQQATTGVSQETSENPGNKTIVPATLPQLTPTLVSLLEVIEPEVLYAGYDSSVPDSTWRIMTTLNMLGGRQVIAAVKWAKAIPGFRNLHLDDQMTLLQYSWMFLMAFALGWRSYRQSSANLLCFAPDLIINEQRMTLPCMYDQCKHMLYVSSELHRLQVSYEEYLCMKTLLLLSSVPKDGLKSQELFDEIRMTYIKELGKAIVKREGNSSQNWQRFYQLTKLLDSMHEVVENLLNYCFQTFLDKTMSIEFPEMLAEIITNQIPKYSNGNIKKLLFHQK
Sequence of Cytochrome P450 1A2 (Homo sapiens) (P05177 whole entry, looked up): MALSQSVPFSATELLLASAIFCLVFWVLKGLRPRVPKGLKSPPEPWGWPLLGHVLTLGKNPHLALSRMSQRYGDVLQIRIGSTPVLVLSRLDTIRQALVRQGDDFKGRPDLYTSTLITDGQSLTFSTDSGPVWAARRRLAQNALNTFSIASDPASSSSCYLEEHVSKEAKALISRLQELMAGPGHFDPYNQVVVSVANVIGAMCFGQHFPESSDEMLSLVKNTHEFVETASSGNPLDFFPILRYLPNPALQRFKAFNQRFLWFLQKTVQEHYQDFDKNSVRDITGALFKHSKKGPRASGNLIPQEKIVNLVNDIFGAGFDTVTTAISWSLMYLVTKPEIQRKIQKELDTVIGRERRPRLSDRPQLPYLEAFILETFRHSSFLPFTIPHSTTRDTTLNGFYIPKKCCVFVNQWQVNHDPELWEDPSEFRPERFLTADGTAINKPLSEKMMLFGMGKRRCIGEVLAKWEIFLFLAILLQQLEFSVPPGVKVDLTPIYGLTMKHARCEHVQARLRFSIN

Row | SMILES | Potency [1] | Potency [2] | Potency [3] | Potency [4] | Potency [5] | Potency [6] | outcome [7] | Potency [8] | Potency [9] | Potency [10] | Potency [11] | Potency [12] | Potency [13] | Potency [14] | activity change, negative = inhibition [15] | Potency [16] [µM] | Potency [17] [µM] | activity change, negative = cytotoxicity [9] | activity, negative = inhibition [18] | activity change, negative = cytotoxicity [8]
1 | CC(C)CCON=O | > 92 µM | > 92 µM | > 92 µM | > 92 µM | > 92 µM | > 92 µM | inactive | inactive | inactive | inactive | inactive | inactive | inactive | – | – | – | – | – | – | –
2 | c1ccc2c(c1)[I+]c1ccccc1-2 | – | – | – | – | – | – | inactive | – | – | – | – | – | – | 126 nM (active) and 20 nM (active) | -17.4% | > 46 | > 46 | – | – | –
3 | O=Cc1ccco1 | > 92 µM | > 92 µM | > 92 µM | > 92 µM | > 92 µM | > 92 µM | – | inactive | inactive | inactive | inactive | inactive | inactive | – | – | – | – | – | – | –
4 | O=CC=O | > 92 µM | > 92 µM | > 92 µM | > 92 µM | > 92 µM | > 92 µM | inactive | inactive | 12.6 µM (active) | inactive | – | inactive | inactive | – | – | – | – | – | – | –
5 | O=[N+]([O-])c1ccccc1 | > 92 µM | > 92 µM | > 92 µM | > 92 µM | > 92 µM | > 92 µM | inactive | inactive | inactive | inactive | inactive | inactive | inactive | – | – | – | – | – | – | –
6 | C[C@H]1CCC[C@H](O)CCCCCc2cc(O)cc(O)c2C(=O)O1 | > 92 µM | > 92 µM | – | > 92 µM | > 92 µM | – | inactive | inactive | – | inactive | – | inactive | inactive | – | – | – | – | -108% (active) | – | –
7 | [Cl-].[Cl-].[Hg+2] | 29.4 µM (active) | 25.3 µM (active) | 19.4 µM (active) | – | 33.4 µM (active) | 16 µM (active) | inactive | 31.6 µM (active) | 15.8 µM (active) | 20 µM (active) | 158 nM (active) | 316 nM (active) | 12.6 µM (active) | – | – | – | – | – | – | –
8 | O=C1CCO1 | > 92 µM | > 92 µM | > 92 µM | > 92 µM | > 92 µM | > 92 µM | inactive | inactive | inactive | inactive | inactive | inactive | inactive | – | – | – | – | – | – | –
9 | C=CCN=C=S | > 92 µM | > 92 µM | > 92 µM | > 92 µM | > 92 µM | > 92 µM | inactive | inactive | inactive | inactive | inactive | inactive | inactive | – | – | – | – | – | – | –
10 | O=[N+]([O-])c1ccc(F)c([N+](=O)[O-])c1 | 59.9 µM (active) | 8.96 µM (active) | – | 46.1 µM (active) | > 92 µM | 45.7 µM (active) | inactive | – | – | – | 25100 nM (active) | – | inactive | – | – | – | – | -151% (active) | – | –
11 | COc1ccc2c(c1OC)C(=O)OC2C1c2cc3c(cc2CCN1C)OCO3 (stereo unspecified) | > 92 µM | > 92 µM | > 92 µM | > 92 µM | > 92 µM | > 92 µM | inactive | inactive | inactive | inactive | inactive | inactive | inactive | – | – | – | – | – | – | –
12 | CN1[C@@H]2CC[C@H]1CC(OC1c3ccccc3CCc3ccccc31)C2 (stereo partly specified) | – | – | – | – | – | – | inactive | – | – | – | – | – | – | – | -67.9% [at 17.2 µM] (active) | > 20.6 | > 20.6 | – | 5.86% [at 17.2 µM] | –
13 | [O]=[Cr](=[O])([OH])[O][Cr](=[O])(=[O])[OH] | 19.5 µM (active) and 13.4 µM (active) and 4.66 µM (active) | 1.88 µM (active) and 3.05 µM (active) and 549 nM (active) | 30.9 µM (active) and 31.8 µM (active) and 19.2 µM (active) | 12.2 µM (active) and 14.7 µM (active) and 7.52 µM (active) | 4.16 µM (active) and 11.5 µM (active) and 9.77 µM (active) | 19.2 µM (active) and 17.1 µM (active) and 3.88 µM (active) | inactive | 39.8 µM (active) and 25.1 µM (active) | 15.8 µM (active) | – | 316 nM (active) and 15.8 µM (active) and 3.98 µM (active) | 2.51 µM (active) and 7.94 µM (active) and 501 nM (active) | inactive | – | – | – | – | -141% (active) and -151% (active) | – | -124% (active)
14 | Cc1cc(C)cc(C(=O)OC2C[C@H]3CC[C@@H](C2)N3C)c1 (stereo partly specified) | – | – | – | – | – | – | inactive | – | – | – | – | – | – | – | – | > 46 | > 46 | – | – | –
15 | CCOC(=O)c1ccccc1C(=O)OCC | > 92 µM | > 92 µM | > 92 µM | > 92 µM | > 92 µM | > 92 µM | inactive | inactive | inactive | inactive | inactive | inactive | inactive | – | – | – | – | – | – | –
16 | ClCC1CO1 (stereo unspecified) | > 92 µM | > 92 µM | > 92 µM | > 92 µM | > 92 µM | > 92 µM | inactive | inactive | inactive | inactive | inactive | inactive | inactive | – | – | – | – | – | – | –
17 | O=C1C2CC=CCC2C(=O)N1SC(Cl)(Cl)Cl (stereo unspecified) | 54.5 µM (active) and 21.4 µM (active) | 4.24 µM (active) and 4.76 µM (active) | 26.5 µM (active) and 26.9 µM (active) | 40.6 µM (active) and 37.9 µM (active) | 24.9 µM (active) and 14.7 µM (active) | 27.7 µM (active) and 13.2 µM (active) | inactive | 20 µM (active) and 10 µM (active) | 5.01 µM (active) and 2 µM (active) | 7.94 µM (active) and 6.31 µM (active) | 2 µM (active) and 1 µM (active) | 3.98 µM (active) and 3.16 µM (active) | 25.1 µM (active) and 20 µM (active) | – | – | – | – | – | – | –
